# Experimental data from PubChem BioAssay (NCI).
# The panel holds about 83,000 compounds, 20% with a hit somewhere; the sample as a whole holds those more often.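 The endpoint reported here, percent growth, reads 100 for growth as untreated, 0 for no net growth and -100 for all cells dead.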 Active and inactive are the calls of the source. The calls were made as follows: active = growth percent below 10; inactive = the rest.
# Tested on: HL-60(TB) leukemia
# Assay: NCI-60 one-dose screen, 48 h (100 = growth as untreated, 0 = no growth, -100 = all killed)
# Conditions: 10 µM unless noted
row,SMILES,growth
1,CCc1ccc(-c2nnc(COc3ccc(-c4nc5ccc(C)cc5[nH]4)cc3OC)o2)cc1,6.14% (active)
2,COC(=O)/C(Br)=C/c1c[nH]c2ccc(Br)cc12,67.9% (inactive)
3,CN(C)c1ccc(N=Nc2ccc3ccccc3c2)cc1,61.6% (inactive)
4,CCn1c(=O)c2c(=O)c3c4c(oc3oc2c2ccccc21)C(=O)c1ccccc1C4=O,-18.8% (active)
5,CNC(=O)c1cnc(C)nc1-c1cc(C(C)(C)C)c(O)c(C(C)(C)C)c1,91.1% (inactive)
6,C=C(C)[C@@H]1CC[C@]2(C(=O)O)CC[C@]3(C)[C@H](CC[C@@H]4[C@@]5(C)CCC(N)C(C)(C)[C@@H]5CC[C@]43C)[C@@H]12 (stereo not given in full),-45.5% (active)
7,CC(CN1CCN(CCOCCO)CC1)CN1c2ccccc2Sc2ccc(Cl)cc21 (stereo not given),80.8% (inactive)
8,COc1ccc2c(c1)N(CCO)C1=C(C(=O)OC1)C2c1ccccc1 (stereo not given),-20% (active)
9,Cc1cc(C)c(N)c(S(=O)(=O)O)c1,106% (inactive)
10,C=C1C(=O)O[C@H]2[C@H]1CC/C(COC(=O)n1ccnc1C)=C\CC[C@@]1(C)O[C@@H]21,83.2% (inactive)
11,O=C1/C(=C\c2ccc[nH]2)c2ccccc2N1c1ccccc1,94.4% (inactive)
12,CC(C)[C@@H]1NC(=O)[C@]2(C)CSC(=N2)c2ccnc(c2)CNC(=O)C[C@@H](/C=C/CCS)OC1=O,9.07% (active)
13,C#Cc1ccc(-n2c(/C=C/c3ccc(O)c(OC)c3)nc3ncccc3c2=O)cc1,84.7% (inactive)
14,CC(=O)c1cccs1,130% (inactive)
15,CCOC(=O)CCCS(C)(=O)=O,117% (inactive)
16,CCc1nc2ccc(Cc3ccc(C(=O)NO)cc3)cc2c(=O)n1CCc1ccccc1,-20.3% (active)
17,CCCCn1sc(=O)n(Cc2ccc(CNC(=O)OCc3ccc4c(Br)cc(Br)c(O)c4n3)cc2)c1=O,-60.6% (active)
18,N#Cc1c2c([nH]c(=O)c1C(N)=O)CCCCC2,104% (inactive)
19,COc1ccc2nc3cc(Cl)ccc3c(N3CCN(c4nccc(NCc5ccccc5)n4)CC3)c2c1,61.7% (inactive)
20,O=C1C=CC(=O)N1c1ccc2c(c1)Cc1cc(F)ccc1-2,63% (inactive)

row,SMILES,growth
1,FC(F)(F)c1cc(N2CCCCC2)nc(NCCCNc2ccnc3cc(Cl)ccc23)n1,42.1% (inactive)
2,Cc1ccc(C2=NNC(c3sc(Cl)nc3Cl)C2)cc1 (stereo not given),92.7% (inactive)
3,NC1=NC(c2ccc(Cl)cc2)C2=C(N1)/C(=C/c1ccc(Cl)cc1)CCC2 (stereo not given),64.8% (inactive)
4,Cc1ccc2c(c1)Nc1ccc(C)cc1C2(C)C,81% (inactive)
5,CCOC(=O)C1=C(C)NC(=O)NC1c1c(Cl)n(-c2ccccc2)c2ccccc12 (stereo not given),73.4% (inactive)
6,CCC(=O)Oc1ccc(/C=N/NC(N)=S)nc1,19.9% (inactive)
7,CCNCCNc1cc(C2CCCCC2)c(C#N)c2nc3ccccc3n12,-62.4% (active)
8,Cc1ccc(-c2cc(-c3ccc(C)cc3)nc(NCCNc3ccnc4cc(Cl)ccc34)n2)cc1,-44.6% (active)
9,CN1CCN(/C=C2\CC(C(=O)NCc3ccc(Cl)cc3Cl)NC2=O)CC1 (stereo not given),103% (inactive)
10,O=S(=O)(c1ccccc1)N1CCCN(c2nc(-c3ccccc3)nc3nc(-c4ccccc4)oc23)CC1,102% (inactive)
11,CN1C(=O)/C(=C2\SC(=Nc3ccccc3)N(Nc3ccccc3)C2=O)c2ccccc21,108% (inactive)
12,COc1ccc(-c2[nH]c3ccc(OC)cc3c2/C=C(\C#N)S(=O)(=O)c2ccccc2)cc1,8.54% (active)
13,Cc1nc2sc(C(=O)Nc3ccccn3)c(N)c2cc1C(C)O (stereo not given),34.1% (inactive)
14,Cc1ccc(NS(=O)(=O)c2ccc(-c3cnc(C4CC4)o3)cc2)cc1C,-1.17% (active)
15,COc1cc(C(C)c2ccc3c(ccn3C)c2)cc(OC)c1OC (stereo not given),-12.1% (active)
16,Nc1ccc(C(=O)/C=C/c2ccccc2)cc1,27.4% (inactive)
17,CCCCN(CCCC)CCC(O)c1cc2ccc(C(F)(F)F)cc2c2cc(C(F)(F)F)ccc12 (stereo not given),49.8% (inactive)
18,FC(F)(F)c1cccc([Si](F)(c2cccc(C(F)(F)F)c2)c2cccc(C(F)(F)F)c2)c1,80.5% (inactive)
19,COc1ccc(/C=C2/CN(C(=O)c3ccc(C)cc3)C/C(=C\c3ccc(OC)cc3)C2=O)cc1,80% (inactive)
20,Cc1[nH]c(C(=O)Nc2ccccc2OC2CCNCC2)c(Cl)c1Cl,-57.1% (active)
